Hits are enriched below; roughly 7.3% of the tested compounds scored in any of these assays.
FLuc modulator: inhibits or activates purified firefly luciferase, miR-21 counter-screen; purified FLuc, Km substrates, luminescence inhibition; Potency, µM (doses to about 57.5 µM), usual class: inhibitors; AID 588342; actives 6.9% (n = 360,000); P08659; further: nearly all actives have a fitted effect of over 55% in size
Target sequence (P08659 whole entry, looked up): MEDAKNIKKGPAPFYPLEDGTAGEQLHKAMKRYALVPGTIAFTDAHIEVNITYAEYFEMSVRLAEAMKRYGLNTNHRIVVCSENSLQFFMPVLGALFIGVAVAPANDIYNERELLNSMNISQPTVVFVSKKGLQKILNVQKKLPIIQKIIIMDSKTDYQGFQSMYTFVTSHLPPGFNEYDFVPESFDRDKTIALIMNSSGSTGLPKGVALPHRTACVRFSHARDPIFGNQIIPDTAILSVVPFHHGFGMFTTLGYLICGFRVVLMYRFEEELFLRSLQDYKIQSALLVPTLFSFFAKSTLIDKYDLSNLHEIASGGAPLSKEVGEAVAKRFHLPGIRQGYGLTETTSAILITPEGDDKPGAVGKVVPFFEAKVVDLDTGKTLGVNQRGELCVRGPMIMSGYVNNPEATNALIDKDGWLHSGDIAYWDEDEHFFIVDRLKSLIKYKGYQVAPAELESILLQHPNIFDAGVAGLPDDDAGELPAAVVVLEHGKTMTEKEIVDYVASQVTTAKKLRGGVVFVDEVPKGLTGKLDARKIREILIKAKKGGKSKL
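Biochemical qHTS of compounds, final roughly 60 µM downward over six points, against 10 nM purified firefly luciferase using Km concentrations of substrates (10 uM D-luciferin, 10 uM ATP) in Tris acetate pH 7.5 buffer; luminescence output.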
SMN2 splice up: SMN2 splice variant enhancement; HEK293 SMN2-luciferase splicing reporter, luminescence, 30-36 h; Potency, µM (highest dose often 46.1 µM), most hits filed as activators; actives 2.8% (n = 210,000); AID 1458; further: nearly all actives have a fitted effect of over 55% in size
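HEK293 cells carry an SMN2 minigene-luciferase reporter in which exon 7 inclusion puts luciferase in frame. Cells were seeded at 2000 cells/well, attached for 10-12 hours, then exposed to compounds for 30-36 hours at 37C before ONE-Glo luminescence.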
ELG1 genotoxic: induces genotoxicity in HEK293T cells with luciferase-tagged ELG1. HEK293T ELG1-luciferase reporter, luminescence, 16 h. actives 1.3% (n = 330,000). Potency, µM (doses to about 46 µM), usual class: activators; further: nearly all actives have a fitted effect of over 60% in size
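HEK293T cells expressing luciferase-tagged ELG1 were treated with compound or DMSO for 16 hr at 37°C. Luciferase activity was then read after 30 min with ONE-Glo at room temperature; rising signal flags genetic stress.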
Luc counter: counter-screen: inhibitors of Kinase-Glo firefly luciferase | Potency, µM (series often up to 38.3 µM), most hits filed as inhibitors | Q27757 | actives 0.28% (n = 200,000) | AID 1379 | Kinase-Glo luciferase, ATP luminescence, 8 min; further: nearly all actives have a fitted effect of over 60% in size
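Inhibition of Kinase-Glo luciferase light generation was assessed at 10 uM ATP in pH 7.2 imidazole buffer, with luminescence measured after eight minutes at ambient temperature.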
Rab9 promoter act: activators of Rab9 promoter. Huh7 Rab9 promoter-luciferase reporter, luminescence, 24 h. Potency, µM (titrated, usually from 9.22 µM), most hits filed as activators. actives 2.8% (n = 320,000); further: nearly all actives have a fitted effect of over 60% in size
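Luminescence read-out: Huh7 cells stably expressing Rab9-luciferase, treated 24 h with compound at 37 °C, then lysed with luciferase reagent for 10 min at ambient before reading.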
NPC1 prom act: activators of NPC1 promoter; Huh7 NPC1 promoter luciferase reporter, 24 h; Potency, µM (top dose mostly 9.22 µM), most hits filed as activators; actives 2.4% (n = 320,000); further: nearly all actives have a fitted effect of over 60% in size
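Luciferase expression driven by the NPC1 promoter was measured in stably transfected Huh7 cells after a 24 h compound incubation, using a luciferase reagent and a luminescence read.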
Numbers stand for hits; - = inactive; ? = inconclusive; . = no result given; [ ] = remark or other dose. The call rests on the fitted dose curve; in most records, active means well fitted curve in the direction sought with a large enough effect; inconclusive means small, poorly fitted or top-dose-only effect, or another doubt; inactive means no such curve, though single readings can be large; an effect the other way counts as inactive or inconclusive.

SMILES	FLuc modulator	SMN2 splice up	ELG1 genotoxic	Luc counter	Rab9 promoter act	NPC1 prom act
CCn1c(CNC(=O)c2ccc(OC)cc2)nnc1SCC(=O)Nc1ccc(F)cc1	-	-	.	.	.	.
CCS(=O)(=O)c1ccccc1C(=O)N(Cc1cccnc1)c1nc2cc(C)c(C)cc2s1	21µM	.	.	.	.	.
c1ccn2cc(-c3ccc4c(c3)OCO4)cc2c1	3.4µM	13µM	?	-	3.2µM	?
Cc1ccc(-n2c(C)csc2=N)cc1	5.4µM	11µM	5.2µM	-	2µM	3.2µM
c1ccc2[nH]c(CN3CCCCCC3)nc2c1	-	-	-	-	-	-
COc1ccc(C(=O)Oc2ccc3ccc(=O)oc3c2)cc1OC	-	.	-	.	-	-
Cc1nn(CC(=O)Nc2ccc3c(c2)nc2n3CCN(C3CCCCC3)C2)c(=O)c2ccccc12	21.3µM	.	-	-	-	-
O=C(CSc1nncs1)Nc1ccc2c(c1)OCCO2	?	-	15µM	-	?	?
CN1CCN(C(=O)c2ccc(COc3ccc(C(C)(C)C)cc3)o2)CC1	8.5µM	?	-	-	?	?
O=C(Cn1c(=O)c2sccc2n(CC(=O)Nc2ccc(Cl)cc2Cl)c1=O)NCCc1ccccc1	-	-	.	.	.	.
O=C1c2ccccc2-c2n[nH]c3cccc1c23	.	-	.	-	-	?
O=C(CCn1cnc2onc(-c3ccc(F)cc3)c2c1=O)N1CCN(c2ccccc2F)CC1	-	.	.	.	.	.
Cn1ccnc1SCc1cn2ccccc2n1	17µM	?	?	-	3.2µM	3.2µM
O=C(Nc1ncccc1O)c1ccc(Oc2ccccc2)cc1	6.7µM	.	9.2µM	.	2.8µM	1.8µM
Cc1ccc(C)c(N2CCN(C(=O)CCc3nnc4n(C)c(=O)c5ccccc5n34)CC2)c1	-	-	.	.	.	.
O=C(/C=C/c1ccc(Cl)cc1Cl)c1ccc[nH]1	2.7µM	-	?	-	-	-
Cc1ccc2nc(-c3ccc(NC(=O)CSc4nc(N)cc(=O)[nH]4)cc3)sc2c1	3.4µM	.	?	.	2.8µM	2.8µM
CCOC(=O)c1[nH]c(C)c(C(=O)OCC(=O)N2CCc3ccccc32)c1C	-	-	-	-	-	-
COc1ccc(-c2nc(-c3cccc(C)c3)no2)cc1OC	4.3µM	13µM	?	-	4.5µM	0.79µM
Cc1nnc(N2CCN(c3ccccc3F)CC2)c2c1nnn2Cc1ccccc1Cl	-	-	.	.	.	.
C[C@H](OP(=O)(O)O)[C@H](N)C(=O)O	.	-[9.22 µM]	.	-[7.66 µM]	.	.
COc1ccc2[nH]c(C(=O)Nc3ccc(F)cc3Br)cc2c1	-	.	-	.	-	-
COc1ccc(CNC(=O)c2c(C)nc3ccccn23)cc1	-	-	-	-	-	-
CC1CCN(S(=O)(=O)c2ccc3c(c2)N(CC(=O)NCc2ccccc2)C(=O)CO3)CC1	-	-	.	.	.	.
COc1ccc(C(=O)Nc2ccc3c(c2)nc2n3CCSC2)cc1	7.6µM	-	?	-	?	2.8µM
SMILES	FLuc modulator	SMN2 splice up	ELG1 genotoxic	Luc counter	Rab9 promoter act	NPC1 prom act
O=C(N/N=C/c1ccncc1)c1cccs1	?	.	?	.	-	-
CC(=O)c1cccc(NC(=O)Nc2ccc3c(c2)OCO3)c1	4.8µM	.	-	.	2.5µM	3.5µM
O=C(CCSCc1cccc(Cl)c1)N1CCN(c2ccc(Cl)cc2)CC1	-	.	.	.	.	.
NC(=O)c1cc(-c2ccccc2)sc1NC(=O)CN1CCCCC1	19µM	-	-	-	-	-
CCc1ccc2oc(-c3cccc(NC(=O)c4ccc(-c5cccc([N+](=O)[O-])c5)o4)c3)nc2c1	2.7µM	?	.	.	.	.
O=C(CCc1nnc(-c2ccc(-c3ccccc3)cc2)o1)NCCc1ccccn1	19µM	.	?	-	-	-
Cc1ccc(Nc2ncnc3c2oc2ccccc23)cc1	3.4µM	13µM	7.3µM	-	2µM	2.5µM
Cc1cc(C(=O)N/N=C/c2ccccc2Br)no1	21.3µM	-	-	-	-	-
Fc1ccc(/C=C\c2nccc3c2[nH]c2ccccc23)cc1	5.36µM	-	-	-	-	-
COc1ccc(/C=C2\C(=O)NC(=S)N2C(=O)c2ccc(F)cc2)cc1	12µM	-	-	-	-	-
COc1ccc(N=c2sc3ccccc3n2C)cc1	6µM	?	8.2µM	-	2.2µM	2.5µM
COc1ccccc1-c1coc2cc(O)ccc2c1=O	.	?	.	-	.	.
O=C(O)C1C(C(=O)O)C(C(=O)O)C1C(=O)O (configuration not stated)	.	-[9.22 µM]	.	-[7.66 µM]	.	.
COc1cc(C)ccc1OCc1cc(C(=O)N2CCN(C3CCCCC3)CC2)no1	17µM	.	?	.	?	?
CC(C)COc1ccc(C(=O)Nc2cc(-c3ccccc3)no2)cc1	.	-	.	.	.	.
Cc1ccccc1Cn1nnc(-c2cccc(C(=O)O)c2)n1	4.26µM	7.94µM	1.64µM	-	0.794µM	0.447µM
COc1cn(CC(=O)Nc2c(C)cc(C)cc2C)c(CN2CCCCC2)cc1=O	-	.	.	.	.	.
Cc1nc(N2CCOCC2)c2nc(-c3ccccc3)n(CCN(C)C)c2n1	.	-	.	-	.	.
CC(=O)c1cccc(NC(=O)CSC(=O)c2ccccc2)c1	17µM	-	-	-	-	-
COc1cccc(NC(=O)Nc2cc(-c3cn4cccnc4n3)ccc2C)c1	-	-	.	.	.	.
Cc1ccccc1-c1nc(Cc2ccc(Cl)cc2)no1	?	-	23.1µM	-	-	-
Cc1ccc(N2CCN(C(=S)c3ccc(-c4cccc([N+](=O)[O-])c4)o3)CC2)cc1	-	-	-	-	-	-
Cc1nn2c(C)c(C(=O)NCc3cccc(Br)c3)cnc2c1-c1ccccc1	-	.	.	.	.	.
CCOC(=O)c1cnc(SCc2nc(N)nc(Nc3ccccc3)n2)nc1N	?	-	-	-	-	-
CCCc1ccc(C(=O)/C=C/N(C)C)cc1	5.4µM	.	9.2µM	.	1.4µM	1.1µM
CCC(NC(=O)c1ccccc1NC(=O)C(C)(C)C)C(=O)N1CCCC1 (configuration not stated)	-	.	-	.	-	-
CCN(Cc1ccccc1)C(=O)Cn1c(=O)n(-c2cccc(C)c2)c(=O)c2c1c1cc(OC)ccc1n2C	-	-	.	.	.	.
Cc1cc(O)c2c(C)c(CC(=O)NCc3ccccc3Cl)c(=O)oc2c1	-	-	.	.	.	.
CC1CN(C(=O)Nc2ccc3c(c2)OCO3)CC(C)O1 (configuration not stated)	17µM	-	?	-	-	-
